According to PubChem BioAssay AID1159580 (chemical genetic matrix, 2015):
Hit rate of the full screen: of about 5,500 compounds, about 2,000 (36%) were called active. Roughly 18% stayed inconclusive and do not appear here. Rule as the data show it: active = normalized growth mostly below about 0.91 (no sharp cut-off); inconclusive = no clear call, values can overlap the other calls; inactive = mostly above about 0.92. This is one part of the list.

Assay: chemical genetic growth profiling, strain panel (AID 1159580);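 also: tested at 20 µM; growth read once vehicle control cultures reached saturation at 30 °C; 1 = growth at the plate median or of vehicle wells; lower values mean less growth of the strain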
Conditions: S. cerevisiae deletion strains, growth OD

Measured: normalized growth

O=C(O)c1cn(-c2ccc(F)cc2)c2cc(N3CCNCC3)c(F)cc2c1=O
inactive: locus YAL021C, strain ccr4, hits give low values 0.949 | locus YAL026C, strain drs2, hits give low values 0.975 | locus YAL030W, strain snc1, hits give low values 0.964 | locus YBL061C, strain skt5, hits give low values 0.981 | locus YBR009C, strain hhf1, hits give low values 0.979 | locus YBR023C, strain chs3, hits give low values 0.966 | locus YBR171W, strain sec66, hits give low values 0.958 | locus YBR231C, strain swc5, hits give low values 0.967 | locus YBR279W, strain paf1, hits give low values 0.959 | locus YCL011C, strain gbp2, hits give low values 0.975 | locus YCL016C, strain dcc1, hits give low values 0.983 | locus YCL061C, strain MRC1, hits give low values 0.969 | locus YCL069W, strain vba3, hits give low values 0.983 | locus YCR088W, strain abp1, hits give low values 0.982 | locus YDL005C, strain med2, hits give low values 0.985 | locus YDL040C, strain nat1, hits give low values 0.979 | locus YDR001C, strain nth1, hits give low values 0.952 | locus YDR069C, strain doa4, hits give low values 0.94 | locus YDR137W, strain rgp1, hits give low values 0.921 | locus YDR159W, strain sac3, hits give low values 0.96 | locus YDR195W, strain ref2 0.921 | locus YDR297W, strain sur2, hits give low values 0.981 | locus YDR334W, strain swr1, hits give low values 0.938 | locus YDR335W, strain msn5, hits give low values 0.949 | locus YDR392W, strain spt3, hits give low values 1.02 | locus YEL003W, strain gim4, hits give low values 0.96 | locus YEL037C, strain rad23, hits give low values 0.959 | locus YEL061C, strain CIN8 (second series), hits give low values 0.97 | locus YER015W, strain faa2, hits give low values 0.983 | locus YER016W, strain bim1, hits give low values 0.967 | locus YER111C, strain swi4, hits give low values 0.967 | locus YER155C, strain BEM2 (second series), hits give low values 0.919 | locus YFR010W, strain ubp6, hits give low values 0.949 | locus YGL167C, strain pmr1, hits give low values 0.941 | locus YGL173C, strain kem1, hits give low values 0.984 | locus YGL227W, strain vid30, hits give low values 0.954 | locus YGL240W, strain doc1, hits give low values 0.944 | locus YGL253W, strain hxk2, hits give low values 0.993 | locus YHR013C, strain ard1, hits give low values 0.982 | locus YHR027C, strain rpn1, hits give low values 0.976 | locus YHR030C, strain SLT2, hits give low values 1.04 | locus YHR079C, strain IRE1, hits give low values 1.03 | locus YHR142W, strain chs7, hits give low values 1.01 | locus YJL092W, strain hpr5, hits give low values 0.974 | locus YJL095W, strain BCK1 (second series), hits give low values 0.977 | locus YJL095W, strain BCK1, hits give low values 0.976 | locus YJL115W, strain asf1, hits give low values 0.963 | locus YJL129C, strain trk1, hits give low values 0.992 | locus YJL154C, strain vps35, hits give low values 0.97 | locus YJL164C, strain tpk1, hits give low values 0.993 | locus YJL166W, strain qcr8, hits give low values 0.947 | locus YJL187C, strain SWE1, hits give low values 0.979 | locus YJR066W, strain TOR1, hits give low values 0.985 | locus YKL160W, strain elf1, hits give low values 0.989 | locus YKR026C, strain gcn3, hits give low values 0.962 | locus YKR091W, strain srl3, hits give low values 0.979 | locus YLL001W, strain dnm1, hits give low values 0.977 | locus YLL026W, hits give low values 0.967 | locus YLL041C, strain sdh2, hits give low values 0.977 | locus YLR027C, strain aat2, hits give low values 0.982 | locus YLR113W, strain HOG1, hits give low values 0.975 | locus YLR221C, strain rsa3, hits give low values 0.992 | locus YLR258W, strain gsy2, hits give low values 0.979 | locus YLR262C, strain YPT6 (second series), hits give low values 0.951 | locus YLR320W, strain mms22, hits give low values 0.981 | locus YLR342W, strain FKS1, hits give low values 0.96 | locus YLR357W, strain rsc2, hits give low values 0.958 | locus YLR370C, strain arc18, hits give low values 0.948 | locus YLR384C, strain iki3, hits give low values 0.971 | locus YML120C, strain ndi1, hits give low values 0.972 | locus YMR058W, strain fet3, hits give low values 0.968 | locus YMR125W, strain sto1, hits give low values 0.967 | locus YMR129W, hits give low values 0.997 | locus YMR205C, strain PFK2, hits give low values 0.995 | locus YMR231W, strain pep5, hits give low values 0.973 | locus YNL071W, strain lat1, hits give low values 0.991 | locus YNL183C, strain NPR1, hits give low values 0.982 | locus YNL209W, strain ssb2, hits give low values 0.972 | locus YNL248C, strain rpa49, hits give low values 1.02 | locus YNL322C, strain KRE1 (second series), hits give low values 0.966 | locus YNR049C, strain mso1, hits give low values 0.979 | locus YOR001W, strain rrp6, hits give low values 0.952 | locus YOR070C, strain gyp1, hits give low values 0.984 | locus YOR080W, strain dia2, hits give low values 0.945 | locus YOR083W, strain WHI5, hits give low values 0.987 | locus YOR106W, strain vam3, hits give low values 0.962 | locus YOR231W, strain MKK1, hits give low values 1.01 | locus YOR265W, strain rbl2, hits give low values 0.974 | locus YOR270C, strain vph1, hits give low values 0.947 | locus YOR290C, strain snf2, hits give low values 0.965 | locus YPL051W, strain arl3, hits give low values 0.955 | locus YPL078C, strain atp4, hits give low values 0.972 | locus YPL106C, strain sse1, hits give low values 0.895 | locus YPL240C, strain hsp82, hits give low values 0.996 | locus YPL256C, strain CLN2, hits give low values 1.06
